Screening data: PubChem, Broad Institute
In the library only some 6.8% were active in any assay of this set; here they are far more common.
Pf Dd2 inh = inhibitors of Plasmodium falciparum Dd2 growth; P. falciparum Dd2 growth, SYBR Green, 72 h; hits give low values; activity change, % at 10 µM; 94,000 tested, 2.3% active; in the data active = activity change below about -80%; inconclusive = no clear call, values can overlap the other calls
C diff HTS = inhibitors of Clostridium difficile growth; 86,000 tested, 0.25% active; Clostridium difficile clinical isolate growth, OD600, 24 h; hits give low values; growth activity, negative = inhibition, % at 16 µg/mL (by protocol); AID 1259249;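 active = mean growth activity at or below -80% and every replicate also at or below -80%; inconclusive = mean at or below -80% but some replicate above -80%; inactive = mean growth activity above -80%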;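 note: 0% = DMSO wells and -100% = levofloxacin 16 µg/mL wells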
Tcruzi prolif = blocks T. cruzi growth in NIH3T3 culture. T. cruzi beta-gal in NIH3T3, GalScreen luminescence, 90 h. inhibition, % at 8.34 µM. 77,000 tested, 5.9% active. AID 624255;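 active = mean inhibition above about 93%, with at least 55% of replicates each passing it, limit read from the data, passing the limit was not always enough; inconclusive = only one of those two conditions holds; inactive = neither condition holds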
Active calls of the source: *; ! = repeats disagree.

For C[C@@H]1CN([C@@H](C)CO)C(=O)c2cccc(NC(=O)Nc3ccccc3)c2O[C@@H]1CN(C)C(=O)Nc1ccc2c(c1)OCO2 the results were Pf Dd2 inh -85* and Tcruzi prolif -3.
N#Cc1ccc(-c2ccc([C@@H]3[C@@H]4CN(S(=O)(=O)Cc5ccccc5)C[C@H]3N4)cc2)cc1 was read as Pf Dd2 inh -86* and C diff HTS 30.
`COc1cccc(NC(=O)N2CC(=O)N3[C@H](CO)[C@@H](c4ccc(C5=CCCCC5)cc4)[C@H]3C2)c1` gave Pf Dd2 inh 4 and C diff HTS -10.
For COc1ccccc1-c1cn(CC[C@H]2CC[C@H](NS(=O)(=O)c3ccccc3C)[C@H](CO)O2)nn1 the results were Pf Dd2 inh -2 and C diff HTS -4.
C[C@H]1CN([C@@H](C)CO)C(=O)c2cc(NS(=O)(=O)c3cn(C)cn3)ccc2O[C@@H]1CN(C)C(=O)Nc1ccccc1 was read as Pf Dd2 inh 15, C diff HTS -2 and Tcruzi prolif 40.
COc1ccc(C#Cc2cnc3c(c2)C(=O)N([C@H](C)CO)C[C@H](C)[C@H](CN(C)S(=O)(=O)c2cccs2)O3)cc1OC was read as Pf Dd2 inh -84*! and Tcruzi prolif 77.
`C[C@H]1CN([C@@H](C)CO)C(=O)c2cc(NS(=O)(=O)c3cccs3)ccc2O[C@@H]1CN(C)C(=O)NC1CCCCC1` gave Pf Dd2 inh 15, C diff HTS -2 and Tcruzi prolif 39.
O=C(N[C@@H]1C[C@@H]2O[C@@H](CO)CC[C@@H]2O[C@@H]1CCc1ccc(C#Cc2ccccc2)cc1)c1ccccn1 was read as Pf Dd2 inh -55 and C diff HTS 1.
COc1ccccc1S(=O)(=O)Nc1ccc2c(c1)OC[C@@H](C)NC[C@@H](C)[C@@H](OC)CN(C)C2=O was read as Pf Dd2 inh 11 and Tcruzi prolif 14.
CCCN(C)C[C@H]1OCc2ccccc2-c2ccccc2C(=O)N([C@@H](C)CO)C[C@H]1C was read as Pf Dd2 inh 20, C diff HTS 1 and Tcruzi prolif -58.
CC(=O)N[C@H]1CC[C@H](CCNC(=O)Nc2ccc(C(F)(F)F)cc2)O[C@H]1CO was read as Pf Dd2 inh 9, C diff HTS -95* and Tcruzi prolif 29.
For C[C@@H]1CN([C@@H](C)CO)C(=O)c2cccc(NC(=O)Nc3ccccc3)c2O[C@@H]1CN(C)Cc1ccc(C(=O)Nc2ccccc2N)cc1 the results were Pf Dd2 inh -94*, C diff HTS 1 and Tcruzi prolif 69.
Screening C[C@@H]1CN([C@H](C)CO)C(=O)c2cc(C#Cc3ccccn3)cnc2O[C@@H]1CN(C)Cc1ccncc1 returned Pf Dd2 inh 22, C diff HTS 1 and Tcruzi prolif 46.
COc1ccc(S(=O)(=O)N(C)C[C@@H]2Oc3ccc(NS(=O)(=O)c4cn(C)cn4)cc3CC(=O)N([C@H](C)CO)C[C@@H]2C)cc1 was read as Pf Dd2 inh -15, C diff HTS 0 and Tcruzi prolif -35.
Screening C[C@@H]1CN([C@H](C)CO)C(=O)c2cc(C#C[C@@H](C)O)cnc2O[C@@H]1CN(C)Cc1cccc(F)c1 returned Pf Dd2 inh -10, C diff HTS 1 and Tcruzi prolif 9.
For CN1C(=O)c2cc(NC(=O)c3cnccn3)ccc2OC[C@H]2O[C@H](CC(=O)NCC3CC3)CC[C@H]21 the results were Pf Dd2 inh 29 and C diff HTS 0.
`C[C@H]1CN([C@@H](C)CO)S(=O)(=O)c2ccc(-c3cncnc3)cc2O[C@H]1CN(C)Cc1ccc(Oc2ccccc2)cc1` gave Pf Dd2 inh 9 and C diff HTS 18.
For O=C1CN(S(=O)(=O)Cc2ccccc2)C[C@@H]2[C@@H](c3ccc(C#Cc4cccnc4)cc3)[C@H](CO)N12 the results were Pf Dd2 inh -36 and C diff HTS -4.
Screening OC[C@@H]1[C@H](c2ccc(/C=C/c3ccccc3)cc2)[C@H]2CN(Cc3cccnc3)CCCCN12 returned Pf Dd2 inh -74, C diff HTS 13 and Tcruzi prolif 48.
C[C@@H]1CN([C@H](C)CO)C(=O)c2cccc(NC(=O)CCCCCC(=O)Nc3ccccc3N)c2O[C@@H]1CN(C)S(=O)(=O)c1ccc(Cl)cc1 was read as Pf Dd2 inh -88*, C diff HTS -7 and Tcruzi prolif 87.
Screening C[C@@H]1CCCCO[C@H](CN(C)C(=O)Nc2ccc3c(c2)OCO3)[C@H](C)CN([C@H](C)CO)C(=O)c2cc(NC(=O)C3CCCCC3)ccc2O1 returned Pf Dd2 inh -86*, C diff HTS -5 and Tcruzi prolif 47.
`CC(C)C#Cc1cnc2c(c1)C(=O)N([C@H](C)CO)C[C@H](C)[C@@H](CN(C)Cc1ccccc1)O2` gave C diff HTS -3 and Tcruzi prolif 31.
For Cc1ccc(S(=O)(=O)N(C)C[C@H]2OCc3ccccc3-c3c(n(C)c4ccccc34)C(=O)N([C@H](C)CO)C[C@@H]2C)cc1 the results were Pf Dd2 inh -88* and Tcruzi prolif 77.
Screening COc1cccc(C#Cc2ccc3c(c2)O[C@H](CN(C)C(C)=O)[C@H](C)CN([C@H](C)CO)S3(=O)=O)c1 returned Pf Dd2 inh -55, C diff HTS -15 and Tcruzi prolif 63.
`C[C@@H]1CN([C@H](C)CO)C(=O)c2cc(NC(=O)Nc3ccc(F)cc3)ccc2O[C@@H](C)CCCCO[C@H]1CN(C)S(=O)(=O)c1cccs1` gave Pf Dd2 inh -72, C diff HTS 5 and Tcruzi prolif 33.
`CCc1csc(N2[C@H](C#N)[C@H](c3ccc(-c4ccc(F)cc4)cc3)[C@H]2CO)n1` gave Pf Dd2 inh -2, C diff HTS 5 and Tcruzi prolif 94.
`Fc1cccc(-c2ccc(C3[C@@H]4CN(Cc5cccnc5)C[C@H]3N4)cc2)c1` (stereo not given in full) gave Pf Dd2 inh -90*! and C diff HTS -6.
COc1ccc(S(=O)(=O)N[C@H]2CC[C@@H](CC(=O)NCc3ccccc3F)O[C@H]2CO)cc1 was read as Pf Dd2 inh 22, C diff HTS 1 and Tcruzi prolif 32.
For CO[C@@H]1CN(C)C(=O)c2ccc(NC(=O)Cc3ccccc3)cc2OC[C@H](C)NC[C@H]1C the results were Pf Dd2 inh -1 and Tcruzi prolif 15.
O=C(NCC[C@H]1CC[C@@H](NS(=O)(=O)Cc2ccccc2)[C@H](CO)O1)C1CCCC1 was read as Pf Dd2 inh 26 and C diff HTS -2.
`N#C[C@@H]1[C@H](c2ccc(C#Cc3ccc(F)cc3)cc2)[C@@H](CO)N1c1nc(-c2ccccc2)cs1` gave Pf Dd2 inh 42, C diff HTS 8 and Tcruzi prolif 36.
